AMA1 RON2 block: inhibitors of Plasmodium falciparum AMA1-RON2 interaction. Potency, µM (series often up to 58.2 µM), hits mostly inhibitors. AID 720542. AlphaScreen AMA1-biotinylated RON2 peptide binding. actives 0.2% (n = 360,000); further: nearly all actives have a fitted effect of over 45% in size
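AMA1 (3D7) with his tag at 25 nM final met compounds first, then biotinylated RON2 peptide at 25 nM; detection used donor plus acceptor beads, 10 µg/mL apiece, read by AlphaScreen after 30 min at room temperature.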
Giardia FBPA inh: inhibitors of Giardia lamblia fructose-1,6-bisphosphate aldolase; actives 0.71% (n = 290,000); A8B2U2; Potency, µM (doses to about 59.6 µM), actives largely listed as inhibitors; AID 2451; purified Giardia FBPA; further: nearly all actives have a fitted effect of over 55% in size
Target sequence (A8B2U2 whole entry, looked up): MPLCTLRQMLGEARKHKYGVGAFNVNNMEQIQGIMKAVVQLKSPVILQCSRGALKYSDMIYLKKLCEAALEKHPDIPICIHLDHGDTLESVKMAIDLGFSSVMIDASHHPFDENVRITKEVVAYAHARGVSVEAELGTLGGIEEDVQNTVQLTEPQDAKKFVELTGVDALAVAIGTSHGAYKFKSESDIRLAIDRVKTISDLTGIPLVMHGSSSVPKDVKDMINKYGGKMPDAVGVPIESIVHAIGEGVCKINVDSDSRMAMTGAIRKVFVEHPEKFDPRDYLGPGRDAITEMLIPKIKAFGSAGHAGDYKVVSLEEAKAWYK
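Giardia FBPA (40 nM reagent) was preincubated 10 min at RT with compound (up to 57.5 uM final), then substrate plus GAPDH/TPI/NAD/arsenate coupling system with diaphorase/resazurin was added; resorufin fluorescence (525/598 nm) was read after 20 min.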
AmpC no deterg: inhibitors of E. coli AmpC beta-lactamase without detergent | P00811 | AmpC nitrocefin hydrolysis, absorbance 480 nm, 0.0001% Triton | Potency, µM (titrated, usually from 57.1 µM), actives largely listed as inhibitors | actives 0.52% (n = 330,000) | AID 485341; further: nearly all actives have a fitted effect of over 20% in size
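20 mM phosphate pH 7.0 + 0.01% (detergent screen) or 0.0001% Triton X-100; 5.3 nM AmpC reagent; cpd preinc 15 min RT; nitrocefin (800 uM stock) to start; A480 q20 s × 4 min; Activity was normalised to no-enzyme and no-compound control wells.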
AmpC detergent: inhibitors of E. coli AmpC beta-lactamase with detergent. P00811. AmpC hydrolysis of nitrocefin, absorbance 480 nm, 0.01% Triton. Potency, µM (doses to about 114 µM), most hits filed as inhibitors. actives 0.041% (n = 370,000). AID 485294; further: nearly all actives have a fitted effect of over 25% in size
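AmpC (5.3 nM in the dispensed reagent) in 20 mM phosphate pH 7.0 with 0.01% (detergent screen) or 0.0001% Triton X-100 was preincubated with compounds for 15 min at room temperature. Nitrocefin was then added from an 800 uM solution, and hydrolysis was followed at 480 nm.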
Hits are given with their value; - = inactive; ? = inconclusive; . = no result shown; ! = a repeat was not active. Rows were chosen to be rich in hits. Some 1.1% of all compounds tested hit in one or more screens of this group. The call rests on the fitted dose curve; in most records, active means well fitted curve in the direction sought with a large enough effect; inconclusive means small, poorly fitted or top-dose-only effect, or another doubt; inactive means no such curve, though single readings can be large; an effect the other way counts as inactive or inconclusive.

SMILES	AMA1 RON2 block	Giardia FBPA inh	AmpC no deterg	AmpC detergent
C=CCOC(=O)N[C@H](c1cccc(C(F)(F)F)c1)C(C(C)=O)C(C)=O	.	-	.	.
CO/N=C(\C(=O)N[C@@H]1C(=O)N2C(C(=O)O)=C(COC(N)=O)CS[C@@H]12)c1ccco1	.	-	.	.
CCOC(=O)c1cccc(NC(=O)c2cc(C)nc3c2c(C)nn3-c2ccc(C)cc2)c1	.	.	.	-
Cc1cc(C)cc(NC(=O)COC(=O)COc2cccc3c2OC(C)(C)C3)c1	-	.	35.5µM	?
CCOC(=O)N1CCC(NC(=O)c2ccc3snnc3c2)CC1	-	-	44.7µM	?
Cc1nc2c(O)cccc2cc1CO	-	19.9µM	-	-
Cc1cccc(C)c1NC(=O)CN(C)CC(=O)Nc1ccccc1Oc1ccccc1	-	-	-	-
CCN1CCCc2cc(CN(CCN3CCOCC3)C(=S)Nc3ccccc3C)ccc21	-	-	-	-
Cc1ccc(C(=O)N/C(=C\c2ccccc2F)c2nc(=S)[nH][nH]2)cc1	-	-	25.1µM	-
Cc1ccc(CNC(=O)C2CCN(c3nc4ccc(C)cc4[nH]3)CC2)cc1	.	.	.	-
O=C(Nc1ccncc1)C1CCCN(S(=O)(=O)c2cccc3cccnc23)C1 (centres undefined)	-	-	45µM	?
CC/C(=N/NC(=O)c1ccccc1O)c1c(C)[nH]n(-c2ccccc2)c1=O	-	.	.	.
CN(C)c1ccc(CNC(=O)c2cnc3sc(N4CCCCCC4)nn3c2=O)cc1	.	.	.	-
CCCCCNC(=O)C(c1ccc(C(F)(F)F)cc1)n1c(=O)c(-c2ccco2)nc2ccccc21 (centres undefined)	-	.	.	.
Cc1ccccc1C(=O)NC1(C(F)(F)F)N=C(c2ccccc2)N(Cc2ccccc2)C1=O (centres undefined)	.	.	.	-
N#Cc1cccc(NC(=O)c2cc(C3CCCCN3S(=O)(=O)c3cccc4cccnc34)on2)c1 (centres undefined)	-	.	.	.
CCN1CCCc2cc(CN(CCN3CCOCC3)C(=O)Nc3ccc(C)c(C)c3)ccc21	11.2µM	-	-	?
O=C(Nc1cccc(NC(=O)c2ccco2)c1)c1ccc2c(c1)OCCO2	-	-	-	?
Cn1cnc(S(=O)(=O)N2CCCCC2c2cc(C(=O)NCc3ccc(Cl)c(Cl)c3)no2)c1 (centres undefined)	-	.	.	.
O=C(NCC1CCCO1)C1CCN(S(=O)(=O)c2cccc3cccnc23)CC1 (centres undefined)	-	-	3.2µM	-
O=C(NCCc1ccccc1)c1ccc2nc(-c3ccco3)c(-c3ccco3)nc2c1	-	?	16µM	-
NC(N)=Nc1cc2ccccc2c2ccccc12	.	3.15µM	-	-
O=C(Nc1cc(-c2ccccc2)[nH]n1)c1ccc(Cl)cc1	-	-	7.08µM!	-
Cn1c(-c2ccccc2)cnc1NCc1cccc([N+](=O)[O-])c1	?	?	-	-
COc1ccc2c(c1)c(C(=O)N/N=C/c1cccc(Br)c1)c(C)n2C	-	19.9µM	-	-
SMILES	AMA1 RON2 block	Giardia FBPA inh	AmpC no deterg	AmpC detergent
N=C1/C(=C/c2ccc(-c3cccc(C(=O)O)c3)o2)C(=O)N=C2SC=C(c3ccccc3)N12	?	?	-	50µM
O=C(O)c1ccc2c(=O)n(-c3ccccc3F)c(=S)[nH]c2c1	-	-	-	?
COc1cccc2c(=O)n(CC(=O)N3CCCCC3)ccc12	-	-	39.8µM	-
COc1ccc(Cl)cc1NC(=O)CN(C)S(=O)(=O)c1cccs1	-	-	-	-
CC(C)C[C@@H]1NC(=O)[C@H](Cc2ccc(O)cc2)NC(=O)c2cc([N+](=O)[O-])cc(I)c2NCCC[C@@H](C(N)=O)NC1=O	-	-	3.98µM	?
CCCCOc1ccc(/C=N/Nc2cc(N3CCOCC3)nc(C)n2)cc1	?	-	-	?
COc1ccc(Cl)cc1NC(=O)CN(C)C(=O)c1cc2c(s1)CCC(C)C2 (centres undefined)	-	.	-	?
COc1ccc(OC)c(C2C(C(N)=O)=C(C)Nc3nc(CCCO)nn32)c1 (centres undefined)	-	-	1.58µM	?
COc1ccc(CCNC(=O)CCc2c(C)nc3c4cccnc4nn3c2C)cc1OC	.	.	.	-
Cc1ccccc1NC(=O)CSc1nc(N)c2c3c(sc2n1)CSC(C)(C)C3	-	-	15.8µM	?
CCOC(=O)c1cc(C(=O)c2cc(Cl)ccc2O)coc1=N	-	-	5.01µM	-
CC[C@H](C)[C@H](NC(=O)[C@H](CCC(=O)O)NC(=O)[C@H](CC(N)=O)NC(=O)[C@@H](N)[C@@H](C)O)C(=O)N[C@H](C(=O)N[C@@H](CCC(=O)O)C(=O)N[C@@H](CCC(=O)O)C(=O)N[C@@H](CCC(N)=O)C(=O)N[C@@H](Cc1ccc(O)cc1)C(=O)N[C@H](C(=O)N1CCC[C@H]1C(=O)N[C@@H](CCC(N)=O)C(=O)N[C@@H](CO)C(=O)N[C@@H](CC(C)C)C(=O)N[C@@H](C)C(=O)N[C@H](C(=O)N[C@@H](CC(C)C)C(=O)N[C@@H](CCC(=O)O)C(=O)N[C@@H](CO)C(=O)N[C@H](C(=O)N[C@@H](Cc1ccccc1)C(=O)N[C@@H](CCC(N)=O)C(=O)N[C@@H](CCC(=O)O)C(=O)N[C@@H](CC(C)C)C(=O)NCC(=O)N[C@@H](CCCCN)C(=O)N[C@@H](CC(C)C)C(=O)N[C@H](C(=O)NCC(=O)N1CCC[C@H]1C(=O)N[C@@H](CC(N)=O)C(=O)N[C@@H](CO)C(=O)N[C@@H](CCC(N)=O)C(=O)O)[C@@H](C)O)C(C)C)[C@@H](C)O)[C@@H](C)O)C(C)C	.	-	.	.
CC(=O)OCCNc1cc(N2CCN(C)CC2)c2noc3c2c1C(=O)c1ccccc1-3	?	?	-	?
COc1ccc(N2CCN(Cc3cc4c(cc3O)CCC4)CC2)cc1	15µM	-	-	-

Source: PubChem (National Center for Advancing Translational Sciences (NCATS))
